Measurements reported in PubChem BioAssay (NCATS).
Where “and” joins values, the source holds several entries; their conditions need not be identical. Equal values may be shown once. Records with an inconclusive call do not appear. Calls of active or inactive are those of the source. Unless noted, calls follow the shape of the dose curve; as a rule, active = well fitted curve in the direction sought with a large enough effect; inconclusive = small, poorly fitted or top-dose-only effect, or another doubt; inactive = no such curve, though single readings can be large; an effect the other way counts as inactive or inconclusive.

What was measured:
[1] = target: Cytochrome P450 2C9 (Homo sapiens) (UniProt P11712); experiment: Cytochrome P450 family 2 subfamily C member 9 (CYP2C9) small molecule antagonists: luciferase biochemical (cell-free) qHTS assay (AID 1645842; active = well fitted curve in the direction sought with a large enough effect in the repeat runs; an effect the other way counts as inactive or inconclusive; also: nearly all actives have a fitted effect of over 55% in size; also: potency is read from the fitted curve at half-maximal effect; as to activity change, negative = inhibition: % is scaled to controls: 0 for no effect and ±100 for the full control effect)
In short: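 P450-Glo CYP2C9 system: proluciferin substrate with enzyme in mix containing 0.4% BSA, 10 min at room temperature, then NADPH regeneration solution added and incubated 1 h at 37C. Detection reagent stopped reaction; luminescence read after 20 min as RLU.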

[2] = Primary qHTS for inhibitors of nuclear receptor binding SET domain protein 2 (NSD2) in an isogenic RCH-ACV NSD2 p.E1099K mutant (9B) (AID 1645876); also: nearly all actives have a fitted effect of over 70% in size; also: potency is read from the fitted curve at half-maximal effect
[3] = Primary qHTS for inhibitors of nuclear receptor binding SET domain protein 2 (NSD2) in an RCH-ACV wild type WT cells (2C) (AID 1645877); also: nearly all actives have a fitted effect of over 70% in size; also: potency is read from the fitted curve at half-maximal effect
[4] = target: N-terminal Xaa-Pro-Lys N-methyltransferase 1 (Homo sapiens) (UniProt Q9BV86); experiment: Confirmatory qHTS for Inhibitors of N-terminal methyltransferase 1 (NTMT1): MTaseGlo Assay (AID 1645874); also: nearly all actives have a fitted effect of over 65% in size; also: potency is read from the fitted curve at half-maximal effect;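 as to activity change, negative = inhibition: luminescence from SAH made as NTMT1 methylates SPKRIA peptide using SAM; 0% = DMSO control and -100% = no-enzyme control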
In short: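 SPKRIA peptide at 1 uM was methylated by 125 nM NTMT1 using 100 uM SAM over 30 min at room temperature, following a 15 min compound preincubation. Product SAH was detected luminescently.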

[5] = target: Catechol O-methyltransferase (Homo sapiens) (UniProt P21964); experiment: Confirmatory Screen for Target Class Profiling of Small Molecule Inhibitors of Methyltransferases (AID 1745852); conditions: MTase-Glo luminescence, SAH detection, recombinant enzyme; measured here: COMT max response; stronger effect = lower value; as to activity change, negative = inhibition: % is scaled to controls: 0 for no effect and ±100 for the full control effect
[6] = target: Guanidinoacetate N-methyltransferase (Homo sapiens) (UniProt Q14353); experiment: as above; conditions: activity change, negative = inhibition: at 57.3 µM (top of the series) unless noted
[7] = target: Nicotinamide N-methyltransferase (Homo sapiens) (UniProt P40261); experiment: as above; conditions: MTase-Glo luminescence, SAH detection, recombinant enzyme; measured here: NNMT max response; stronger effect = lower value
[8] = target: Phenylethanolamine N-methyltransferase (Homo sapiens) (UniProt P11086); experiment: as above; conditions: MTase-Glo luminescence, SAH detection, recombinant enzyme; measured here: PNMT max response; stronger effect = lower value
[9] = target: Rap guanine nucleotide exchange factor 3 (Homo sapiens) (UniProt O95398); experiment: Confirmatory qHTS for agonist of cAMP-regulated guanine nucleotide exchange factor 3 (EPAC1) (AID 1645881);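 also: EPAC1 catalysed release of BODIPY-GDP from Rap1B seen as fluorescence loss; 100% = effect of cAMP agonist control; nearly all actives have a fitted effect of over 75% in size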
[10] = target: Rap guanine nucleotide exchange factor 4 (Homo sapiens) (UniProt Q8WZA2); experiment: Confirmatory qHTS for agonist of cAMP-regulated guanine nucleotide exchange factor 4 (EPAC2) (AID 1645884);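 also: nucleotide exchange releases bodipy-GDP from Rap1 and this lowers its fluorescence; % is scaled to controls: 0 for no effect and ±100 for the full control effect; nearly all actives have a fitted effect of over 65% in size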
[11] = target: Rap guanine nucleotide exchange factor 3 (Homo sapiens) (UniProt O95398); experiment: Counterscreen qHTS for antagonist of cAMP-regulated guanine nucleotide exchange factor 3 (EPAC1) (AID 1645888);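 also: fluorescence loss as bound BODIPY-GDP is released from Rap1B; % of control where 0% means no effect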
In short: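 Rap1B-BODIPY-GDP 250 nM + GDP 50 uM; cpds 7-pt, final 9.74 nM–152 uM (activator mode) or from 7.32 nM upwards (inhibitor mode); RT; FI 480/540 nm at 5 and 30 min, then ± cAMP, reread.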

N-terminal Xaa-Pro-Lys N-methyltransferase 1 (Homo sapiens), sequence (Q9BV86 whole entry, looked up): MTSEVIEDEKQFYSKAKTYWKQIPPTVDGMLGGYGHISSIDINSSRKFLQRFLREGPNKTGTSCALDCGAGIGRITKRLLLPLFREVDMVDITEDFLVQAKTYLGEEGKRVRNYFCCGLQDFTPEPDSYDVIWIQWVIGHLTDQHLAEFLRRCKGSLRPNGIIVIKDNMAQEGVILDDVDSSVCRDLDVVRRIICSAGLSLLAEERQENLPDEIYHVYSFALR
Cytochrome P450 2C9 (Homo sapiens), sequence (P11712 whole entry, looked up): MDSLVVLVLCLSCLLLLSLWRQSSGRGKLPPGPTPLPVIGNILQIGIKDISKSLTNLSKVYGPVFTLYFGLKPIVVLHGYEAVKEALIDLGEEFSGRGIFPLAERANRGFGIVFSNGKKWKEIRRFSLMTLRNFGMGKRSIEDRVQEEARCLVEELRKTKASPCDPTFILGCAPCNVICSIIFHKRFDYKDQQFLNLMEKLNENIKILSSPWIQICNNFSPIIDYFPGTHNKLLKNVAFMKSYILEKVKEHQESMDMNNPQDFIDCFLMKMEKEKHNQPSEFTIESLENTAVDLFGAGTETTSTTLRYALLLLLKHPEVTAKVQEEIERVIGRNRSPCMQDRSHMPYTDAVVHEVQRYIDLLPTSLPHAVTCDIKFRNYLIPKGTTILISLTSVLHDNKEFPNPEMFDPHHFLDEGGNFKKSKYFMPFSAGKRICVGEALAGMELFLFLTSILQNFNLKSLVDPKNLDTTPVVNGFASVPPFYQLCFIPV
Rap guanine nucleotide exchange factor 3 (Homo sapiens), sequence (O95398 whole entry, looked up): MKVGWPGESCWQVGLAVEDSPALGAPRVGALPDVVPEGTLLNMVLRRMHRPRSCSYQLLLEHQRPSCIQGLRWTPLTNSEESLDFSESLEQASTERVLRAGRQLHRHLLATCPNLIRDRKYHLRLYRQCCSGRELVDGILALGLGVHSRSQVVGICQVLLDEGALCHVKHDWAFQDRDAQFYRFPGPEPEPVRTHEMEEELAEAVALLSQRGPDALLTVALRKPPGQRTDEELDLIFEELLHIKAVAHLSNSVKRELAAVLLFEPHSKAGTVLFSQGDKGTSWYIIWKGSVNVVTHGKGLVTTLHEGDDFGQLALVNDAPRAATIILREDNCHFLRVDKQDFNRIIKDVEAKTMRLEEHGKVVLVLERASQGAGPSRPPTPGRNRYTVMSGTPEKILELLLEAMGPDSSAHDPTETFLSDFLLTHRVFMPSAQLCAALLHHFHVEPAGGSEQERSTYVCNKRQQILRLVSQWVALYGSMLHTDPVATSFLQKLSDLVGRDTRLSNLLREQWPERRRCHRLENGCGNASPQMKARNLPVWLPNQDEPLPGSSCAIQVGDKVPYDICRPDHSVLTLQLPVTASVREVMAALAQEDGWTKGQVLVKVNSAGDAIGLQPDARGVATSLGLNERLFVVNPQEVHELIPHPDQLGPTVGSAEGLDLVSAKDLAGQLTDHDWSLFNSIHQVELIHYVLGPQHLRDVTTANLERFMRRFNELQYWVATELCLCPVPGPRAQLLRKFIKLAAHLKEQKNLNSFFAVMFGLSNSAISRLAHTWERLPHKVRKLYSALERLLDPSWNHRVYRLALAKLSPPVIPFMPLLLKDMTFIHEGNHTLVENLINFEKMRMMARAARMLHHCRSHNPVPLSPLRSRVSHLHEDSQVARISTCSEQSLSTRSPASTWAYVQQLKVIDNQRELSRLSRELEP
Nicotinamide N-methyltransferase (Homo sapiens), sequence (P40261 whole entry, looked up): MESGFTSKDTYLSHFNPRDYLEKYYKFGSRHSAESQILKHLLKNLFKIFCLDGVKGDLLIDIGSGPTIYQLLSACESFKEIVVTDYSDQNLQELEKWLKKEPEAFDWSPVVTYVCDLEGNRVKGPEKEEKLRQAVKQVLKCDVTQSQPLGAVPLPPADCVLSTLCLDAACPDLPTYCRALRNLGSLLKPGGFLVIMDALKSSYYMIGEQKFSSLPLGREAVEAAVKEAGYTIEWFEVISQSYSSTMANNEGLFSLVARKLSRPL
Catechol O-methyltransferase (Homo sapiens), sequence (P21964 whole entry, looked up): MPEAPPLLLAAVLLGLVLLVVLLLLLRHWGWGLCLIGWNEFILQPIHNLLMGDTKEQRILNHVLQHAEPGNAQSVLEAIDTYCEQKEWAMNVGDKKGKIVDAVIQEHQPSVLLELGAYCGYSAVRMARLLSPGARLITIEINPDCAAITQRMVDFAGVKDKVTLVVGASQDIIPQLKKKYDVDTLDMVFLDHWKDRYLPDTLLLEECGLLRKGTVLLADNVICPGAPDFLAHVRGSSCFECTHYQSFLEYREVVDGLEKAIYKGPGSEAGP
Rap guanine nucleotide exchange factor 4 (Homo sapiens), sequence (Q8WZA2 whole entry, looked up): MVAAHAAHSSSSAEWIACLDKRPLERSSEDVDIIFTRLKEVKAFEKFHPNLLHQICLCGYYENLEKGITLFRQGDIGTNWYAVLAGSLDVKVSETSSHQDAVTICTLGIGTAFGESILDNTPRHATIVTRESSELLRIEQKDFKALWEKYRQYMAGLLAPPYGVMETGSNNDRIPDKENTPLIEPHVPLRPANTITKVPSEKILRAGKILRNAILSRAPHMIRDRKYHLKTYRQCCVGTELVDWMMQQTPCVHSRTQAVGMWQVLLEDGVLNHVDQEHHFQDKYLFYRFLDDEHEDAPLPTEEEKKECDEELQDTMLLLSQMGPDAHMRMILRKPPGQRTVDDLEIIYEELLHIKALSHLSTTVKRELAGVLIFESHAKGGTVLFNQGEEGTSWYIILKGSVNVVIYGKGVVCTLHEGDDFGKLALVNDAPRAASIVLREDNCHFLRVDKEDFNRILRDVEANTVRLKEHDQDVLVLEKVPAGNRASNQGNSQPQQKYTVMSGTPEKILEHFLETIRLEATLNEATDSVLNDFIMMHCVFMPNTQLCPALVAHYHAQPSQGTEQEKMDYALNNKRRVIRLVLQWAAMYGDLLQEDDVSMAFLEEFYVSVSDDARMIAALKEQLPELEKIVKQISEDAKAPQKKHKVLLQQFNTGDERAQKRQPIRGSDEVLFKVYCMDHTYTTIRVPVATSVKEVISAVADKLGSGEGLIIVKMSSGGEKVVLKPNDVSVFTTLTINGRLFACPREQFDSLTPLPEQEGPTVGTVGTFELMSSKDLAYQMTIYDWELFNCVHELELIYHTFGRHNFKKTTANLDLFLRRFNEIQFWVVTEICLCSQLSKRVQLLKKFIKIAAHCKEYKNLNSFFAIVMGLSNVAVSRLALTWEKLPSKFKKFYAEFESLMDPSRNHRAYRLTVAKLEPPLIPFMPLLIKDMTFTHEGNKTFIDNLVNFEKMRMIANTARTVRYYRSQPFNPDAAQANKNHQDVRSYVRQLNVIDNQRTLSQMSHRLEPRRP
Phenylethanolamine N-methyltransferase (Homo sapiens), sequence (P11086 whole entry, looked up): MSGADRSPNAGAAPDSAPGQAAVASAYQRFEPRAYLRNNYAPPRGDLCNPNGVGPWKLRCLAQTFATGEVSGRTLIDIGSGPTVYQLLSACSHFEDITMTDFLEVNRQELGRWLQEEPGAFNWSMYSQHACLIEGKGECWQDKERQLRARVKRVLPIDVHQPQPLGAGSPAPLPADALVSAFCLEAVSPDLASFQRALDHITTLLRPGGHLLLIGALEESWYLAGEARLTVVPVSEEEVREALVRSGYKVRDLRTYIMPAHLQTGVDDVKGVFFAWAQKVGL

With COc1ccc(-c2csc(NC(=O)[C@H]3CCCCN3S(=O)(=O)c3ccc(C)cc3)n2)cc1 the Potency [1] was 2.13 µM (active) and the Potency [2] was 18.3 µM (active).

With CN(C)CCN(Cc1ccccc1)C(=O)c1cc(-c2ccc(F)cc2)n2nc(C(C)(C)C)cc2n1 the Potency [1] was 16.9 µM (active), the Potency [2] was 3.25 µM (active) and the Potency [3] was 2.9 µM (active).

For CC(C)S(=O)(=O)NC[C@H](C)c1ccc(-c2ccc(CCNS(C)(=O)=O)cc2)cc1, the Potency [1] was 10.7 µM (active) and the Potency [2] was 6.49 µM (active).

With CC(C)c1ccc(-c2cc(=O)c3ccccc3o2)cc1 the Potency [1] was 5.35 µM (active) and the Potency [2] was 23 µM (active).

With Cc1c(NC(=O)OCC2COCCN2)cn2ncnc(Nc3ccc4c(cnn4Cc4cccc(F)c4)c3)c12 (centres undefined) the Potency [1] was 19 µM (active), the Potency [2] was 14.5 µM (active) and 18.6 µM (active) and the Potency [3] was 16.3 µM (active) and 16.6 µM (active).

In the case of O=C(N[C@H]1CCC[C@H](CO)C1)C1CCN(c2nc3cc(Cl)c(-c4ccc(Cl)cc4)cc3o2)CC1, the Potency [1] is reported as “inactive”, the Potency [2] is reported as 20.5 µM (active) and the Potency [3] is reported as 16.3 µM (active).

With CN(C)C(=O)Nc1cc(-c2ccccc2)ccc1N(C)C the Potency [1] was 15.1 µM (active), the Potency [4] was “inactive” and the Potency [3] was “inactive”.

For COc1cc2ncnc(Oc3ccc(CC(=O)Nc4cnn(C(C)C)c4)cc3)c2cc1OC, the Potency [1] was 13.5 µM (active) and the Potency [2] was 16.3 µM (active).

In the case of O=C(Nc1ccc(-n2nc(C(F)(F)F)cc2C(F)(F)F)cc1)c1ccncc1F, the Potency [1] is reported as 26.8 µM (active) and the Potency [2] is reported as 20.5 µM (active).

For Cc1cc(C(=O)Nc2cc(Nc3ccc4c(/C=C/c5ccccn5)n[nH]c4c3)ccc2F)n(C)n1, the Potency [1] was 4.25 µM (active), the Potency [2] was 7.28 µM (active) and 7.42 µM (active) and the Potency [3] was 9.16 µM (active) and 7.42 µM (active).

For O=C(NC1(c2ccccc2)CC1)c1c(CN2CCC(N3CCCCC3)CC2)c(-c2cccc(C(F)(F)F)c2)nc2cc(Br)ccc12, the Potency [1] was 23.9 µM (active), the Potency [2] was 12.9 µM (active) and the Potency [3] was 10.3 µM (active).

For O=S(=O)(Cc1ccccc1)Nc1ccc(-c2ccc3c(cnn3-c3ccc(F)cc3)c2)c(C(F)(F)F)c1, the Potency [1] was 6.01 µM (active), the Potency [4] was “inactive” and the Potency [2] was 18.3 µM (active). For the same molecule, the Potency [3] was 0.183 µM (active).

With COc1cccc(OCCCN)c1-c1cc(Nc2cnc(C#N)cn2)n[nH]1 the Potency [1] was “inactive”, the Potency [4] was 50.1 µM (active) and 21.8 µM (active) and the Potency [2] was 0.0103 µM (active). For the same molecule, the Potency [3] was 0.0103 µM (active).

For C[C@@H](Nc1ncnc2[nH]c(-c3ccc(O)cc3)cc12)c1ccccc1, the Potency [1] was 1.2 µM (active), the Potency [2] was 5.78 µM (active) and 11.8 µM (active) and the Potency [3] was 5.78 µM (active) and 10.5 µM (active).

In the case of COc1cc2c(Nc3cc(F)c(Cl)c(Cl)c3)ncnc2cc1OCC1CCCN(C)CCC1, the Potency [1] is reported as 19 µM (active), the Potency [4] is reported as 31.6 µM (active) and the Potency [2] is reported as 3.25 µM (active). For the same molecule, the Potency [3] was 5.15 µM (active), the activity [5] was -15.2% and the activity change, negative = inhibition [6] was -2.91%. The activity [7] was -13.9% and the activity [8] was -10.4%.

For O=C(Nc1nnc(-c2ccc3c(c2)OCCO3)o1)C1CCCCC1, the Potency [1] was “inactive”, the Potency [2] was “inactive” and the Potency [3] was “inactive”.

For CCN(c1cc(-c2ccc(CN3CCOCC3)cc2)cc(C(=O)NCc2c(C)cc(C)[nH]c2=O)c1C)C1CCOCC1, the Potency [1] was 3.38 µM (active) and the Potency [2] was “inactive”.

With N#Cc1ccc(Nc2nc(-c3ccc(O)cc3O)cs2)cc1C(F)(F)F the Potency [1] was 1.69 µM (active), the Potency [4] was “inactive” and the Potency [2] was 16.3 µM (active). The outcome [9] was “inactive”, the outcome [10] was “inactive” and the outcome [11] was “inactive”.

With Cc1[nH]c(/C=C2\C(=O)Nc3cc(-c4ccccc4)ccc32)c(C)c1CCC(=O)O the Potency [1] was 12 µM (active), the Potency [4] was 49.4 µM (active) and the Potency [2] was 23 µM (active). The Potency [3] was 23 µM (active).

With Nc1nc2c(cnn2CCCc2ccc(O)cc2)c2nc(-c3ccco3)nn12 the Potency [1] was 3.01 µM (active), the Potency [2] was “inactive” and the Potency [3] was “inactive”.

With NCCOc1cc(C(=O)Nc2cc(OCCN)c3ccccc3n2)nc(C(=O)Nc2cc(OCCN)c3ccccc3n2)c1 the Potency [1] was “inactive”, the Potency [4] was 43.5 µM (active) and the Potency [2] was 4.09 µM (active) and 7.42 µM (active). The Potency [3] was 5.78 µM (active) and 8.33 µM (active).
